Measured values published in the supplement of paper PMC10849652.
Targets with a hit are over-represented here; the source holds about 8,800 in all. About 0.5% of all pairs of compound and target were hits.

How the values were obtained:
Assay in all cases: log2 fold change, soluble protein after heating vs DMSO (PISA); higher = thermal stabilisation; K562 lysate, 10 uM; active = over 0.2 and 3.5 SD of the protein, either way, in both replicates (recomputed)
[1] = compound: C1=CC=C(C=C1)[C@H](COC2=CC3=C(C=C2)NC(=O)N3)NC(=O)C4=CC=CN(C4=O)CC5=CC(=C(C=C5)F)F
Outline: (§1)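 A 30 min treatment with 10 μM compound was applied to crude K562 extract at 1 mg/mL protein in PBS pH 7.4 with 1 mM MgCl2. Heating for 3 min spanned 48°C-58°C, after which aliquots were pooled, adjusted to 0.5% NP-40 at 4°C and spun at 21,000xg for 90 min. TMTpro 16plex LC-MS/MS of the supernatant, with channel sums equalised, gave values recorded as log-two fold change in thermal stability against solvent controls, from duplicates.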

[2] = compound: CC1=C(SC2=C1C(=N[C@H](C3=NN=C(N32)C)CC(=O)N)C4=CC=C(C=C4)Cl)C
Outline: as §1

[3] = compound: CC1=C2C(=CC=C1)N=C(N(C2=O)C3=CC=CC=C3C)CN4C=NC5=C(N=CN=C54)N
Outline: as §1

[4] = compound: Cc1sc2c(c1C)C(c1ccc(Cl)cc1)=N[C@@H](CC(=O)OC(C)(C)C)c1nnc(C)n1-2
Outline: as §1

[5] = compound: c1ccc([C@@H]2C[C@H]2NC2CCNCC2)cc1
Outline: as §1

IRAK-1-4 Inhibitor I = compound: C1COCCN1CCN2C3=CC=CC=C3N=C2NC(=O)C4=CC(=CC=C4)[N+](=O)[O-] [IRAK-1-4 Inhibitor I]
Outline: as §1

Measured: log2 fold change

ATP6V1B1 (UniProt P15313)
Sequence of UniProt P15313 (P15313 whole entry, looked up): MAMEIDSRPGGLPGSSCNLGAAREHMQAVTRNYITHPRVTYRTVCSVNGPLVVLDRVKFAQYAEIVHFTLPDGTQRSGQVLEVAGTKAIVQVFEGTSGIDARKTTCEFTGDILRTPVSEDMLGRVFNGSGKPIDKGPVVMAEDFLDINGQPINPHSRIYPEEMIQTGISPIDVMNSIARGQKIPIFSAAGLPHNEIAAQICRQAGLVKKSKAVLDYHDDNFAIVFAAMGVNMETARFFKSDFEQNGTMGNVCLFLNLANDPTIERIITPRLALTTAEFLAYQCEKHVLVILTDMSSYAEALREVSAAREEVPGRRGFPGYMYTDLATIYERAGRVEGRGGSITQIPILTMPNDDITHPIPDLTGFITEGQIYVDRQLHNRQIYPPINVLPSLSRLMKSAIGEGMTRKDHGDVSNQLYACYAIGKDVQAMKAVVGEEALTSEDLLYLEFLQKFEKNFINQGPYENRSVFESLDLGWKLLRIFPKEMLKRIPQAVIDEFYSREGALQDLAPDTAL
inactive: [1] 0.023 | [2] 0.004 | [3] 0.004 | [4] -0.023 | [5] -0.157

CASP6 (UniProt P55212)
inactive: [1] 0.004 | [2] 0.011 | [3] 0.015 | [4] 0.009 | [5] -0.005

C3 (UniProt P01024)
inactive: [1] 0.013 | [2] 0.054 | [3] 0.132 | [4] -0.035 | [5] -0.03

ATM (UniProt Q13315)
inactive: [1] -0.015 | [2] 0.013 | [3] -0.037 | [4] 0.038 | [5] -0.036

CCDC32 isoform 2 (UniProt Q9BV29)
inactive: [1] -0.132 | [2] -0.103 | [3] -0.058 | [4] 0.015 | [5] -0.109

CDK9 isoform 2 (UniProt P50750)
inactive: [1] -0.001 | [2] -0.043 | [3] -0.015 | [4] -0.008 | [5] -0.114

ATE1 isoform 2 (UniProt O95260)
inactive: [1] -0.015 | [2] -0.008 | [3] -0.004 | [4] 0.009 | [5] -0.087

CASC4 (UniProt Q6P4E1)
inactive: [1] -0.008 | [2] 0.027 | [3] 0.039 | [4] -0.015 | [5] -0.055

CDK5 (UniProt Q00535)
inactive: [1] -0.01 | [2] -0.03 | [3] -0.021 | [4] 0.002 | [5] -0.02

CDK5RAP1 (UniProt Q96SZ6)
Sequence of UniProt Q96SZ6 (Q96SZ6 whole entry, looked up): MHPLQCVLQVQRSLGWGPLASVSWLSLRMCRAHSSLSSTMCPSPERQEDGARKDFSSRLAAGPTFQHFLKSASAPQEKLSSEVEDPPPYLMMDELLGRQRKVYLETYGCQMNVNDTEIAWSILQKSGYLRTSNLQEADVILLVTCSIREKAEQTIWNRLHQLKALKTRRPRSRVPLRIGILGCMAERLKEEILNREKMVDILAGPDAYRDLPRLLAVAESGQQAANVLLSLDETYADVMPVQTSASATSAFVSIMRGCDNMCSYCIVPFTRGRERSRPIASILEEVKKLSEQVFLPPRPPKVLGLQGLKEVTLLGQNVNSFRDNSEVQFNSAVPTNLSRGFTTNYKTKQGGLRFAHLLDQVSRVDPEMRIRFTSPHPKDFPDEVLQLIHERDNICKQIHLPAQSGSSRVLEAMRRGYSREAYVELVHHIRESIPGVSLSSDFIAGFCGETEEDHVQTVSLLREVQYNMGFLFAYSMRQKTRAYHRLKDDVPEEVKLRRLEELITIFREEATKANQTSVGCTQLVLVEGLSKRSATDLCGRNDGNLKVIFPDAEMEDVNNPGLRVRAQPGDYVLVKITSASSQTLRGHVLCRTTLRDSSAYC
inactive: [2] -0.117 | [3] 0.05 | [4] -0.023 | [5] -0.004
active: [1] 0.266

CEP128 (UniProt Q6ZU80)
inactive: [1] -0.38 | [2] 0.338 | [3] -0.023 | [4] -0.125 | [5] -0.507

CCNB1 (UniProt P14635)
inactive: [1] -0.019 | [2] 0.063 | [3] 0.038 | [4] -0.032 | [5] 0.036

CDC7 (UniProt O00311)
inactive: [1] -0.063 | [2] 0.084 | [3] 0.019 | [4] 0.003 | [5] 0.008

BCAR1 isoform 6 (UniProt P56945)
inactive: [1] 0.01 | [2] 0.013 | [3] -0.045 | [4] -0.043 | [5] 0.107

CCDC85B (UniProt Q15834)
Sequence of UniProt Q15834 (Q15834 whole entry, looked up): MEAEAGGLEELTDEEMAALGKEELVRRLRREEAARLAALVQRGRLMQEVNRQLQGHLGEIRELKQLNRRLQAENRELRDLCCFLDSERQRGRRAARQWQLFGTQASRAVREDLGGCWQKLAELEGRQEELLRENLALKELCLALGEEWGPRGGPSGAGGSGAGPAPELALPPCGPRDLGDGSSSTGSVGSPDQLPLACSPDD
inactive: [1] -0.033 | [2] -0.132 | [3] 0.08 | [4] -0.04 | [5] -0.034

CBX5 (UniProt P45973)
inactive: [1] 0.04 | [2] -0.002 | [3] -0.038 | [4] 0.031 | [5] -0.135

BNIP1 (UniProt Q12981)
Sequence of UniProt Q12981 (Q12981 whole entry, looked up): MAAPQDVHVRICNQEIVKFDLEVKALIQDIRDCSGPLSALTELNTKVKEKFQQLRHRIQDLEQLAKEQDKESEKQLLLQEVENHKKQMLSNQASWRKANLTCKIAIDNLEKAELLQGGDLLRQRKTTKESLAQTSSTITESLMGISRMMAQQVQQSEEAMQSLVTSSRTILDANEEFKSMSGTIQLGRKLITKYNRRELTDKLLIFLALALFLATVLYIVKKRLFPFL
inactive: [1] 0.021 | [2] -0.051 | [3] 0.001 | [4] 0.018 | [5] 0.149

CASP3 (UniProt P42574)
inactive: [1] 0.051 | [2] -0.011 | [3] 0.039 | [4] 0.051 | [5] 0.103

BSDC1 (UniProt Q9NW68)
inactive: [1] 0.155 | [2] -0.025 | [3] 0.021 | [4] -0.004 | [5] -0.026

CBFA2T3 (UniProt O75081)
Sequence of UniProt O75081 (O75081 whole entry, looked up): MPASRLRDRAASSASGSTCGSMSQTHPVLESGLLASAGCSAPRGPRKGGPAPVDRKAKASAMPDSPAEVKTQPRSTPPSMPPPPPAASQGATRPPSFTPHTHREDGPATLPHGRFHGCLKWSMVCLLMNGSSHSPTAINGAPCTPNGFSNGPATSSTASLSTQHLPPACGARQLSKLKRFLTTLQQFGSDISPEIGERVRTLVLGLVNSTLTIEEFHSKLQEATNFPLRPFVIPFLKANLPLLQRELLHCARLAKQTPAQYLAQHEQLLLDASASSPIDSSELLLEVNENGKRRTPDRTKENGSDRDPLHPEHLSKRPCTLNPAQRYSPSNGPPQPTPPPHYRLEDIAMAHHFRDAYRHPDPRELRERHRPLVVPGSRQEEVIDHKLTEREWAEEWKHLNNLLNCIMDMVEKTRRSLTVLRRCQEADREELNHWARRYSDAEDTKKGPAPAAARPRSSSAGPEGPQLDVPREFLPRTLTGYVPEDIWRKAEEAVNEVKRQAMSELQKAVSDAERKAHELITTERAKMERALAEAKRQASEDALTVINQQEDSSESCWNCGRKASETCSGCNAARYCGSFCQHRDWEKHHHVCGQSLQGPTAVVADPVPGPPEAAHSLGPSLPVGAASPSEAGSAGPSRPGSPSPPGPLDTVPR
inactive: [1] -0.029 | [2] -0.01 | [3] 0.058 | [4] 0.009 | [5] 0.019

ATP9B (UniProt O43861)
inactive: [1] 0.109 | [2] -0.028 | [3] 0.015 | [4] -0.019 | [5] -0.079

C3orf33 (UniProt Q6P1S2)
inactive: [1] 0.074 | [2] 0.143 | [3] -0.386 | [4] -0.03 | [5] -0.226

CDK2 (UniProt P24941)
inactive: [1] 0.006 | [2] 0.004 | [3] -0.039 | [4] 0.076 | [5] -0.028

CCNK isoform 4 (UniProt O75909)
inactive: [1] -0.018 | [2] -0.045 | [3] -0.026 | [4] -0.047 | [5] -0.175

BPHL (UniProt Q86WA6)
inactive: [1] 0.284 | [2] 0.038 | [3] -0.028 | [4] 0.158 | [5] 0.014

ATR (UniProt Q13535)
inactive: [1] -0.061 | [2] -0.036 | [3] -0.04 | [4] 0.003 | [5] -0.095

AVEN (UniProt Q9NQS1)
inactive: [1] 0.205 | [2] 0.025 | [3] 0.003 | [4] 0.013 | [5] -0.058

CHAF1A (UniProt Q13111)
inactive: [1] -0.099 | [2] 0.136 | [3] 0.041 | [4] 0.017 | [5] 0.022

CAMK2G isoform 8 (UniProt Q13555)
inactive: [1] 0.048 | [2] -0.063 | [3] -0.053 | [4] -0.007 | [5] -0.037

CDC40 (UniProt O60508)
inactive: [1] 0.036 | [2] 0.003 | [3] -0.099 | [4] 0.099 | [5] -0.03

C1orf112 (UniProt Q9NSG2)
inactive: [1] 0.066 | [2] -0.011 | [3] -0.007 | [4] 0.066 | [5] -0.345

C18orf32 (UniProt Q8TCD1)
inactive: [1] 0.039 | [2] 0.004 | [3] -0.245 | [4] -0.028 | [5] 0.076

BLOC1S6 (UniProt Q9UL45)
Sequence of UniProt Q9UL45 (Q9UL45 whole entry, looked up): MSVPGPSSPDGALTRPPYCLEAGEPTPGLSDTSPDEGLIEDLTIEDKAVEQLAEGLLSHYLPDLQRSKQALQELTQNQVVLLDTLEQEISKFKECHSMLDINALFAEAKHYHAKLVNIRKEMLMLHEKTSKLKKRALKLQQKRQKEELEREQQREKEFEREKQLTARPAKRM
inactive: [1] -0.078 | [2] 0.035 | [3] -0.04 | [4] -0.046 | [5] 0.021

CHD5 (UniProt Q8TDI0)
Sequence of UniProt Q8TDI0 (Q8TDI0 whole entry, looked up): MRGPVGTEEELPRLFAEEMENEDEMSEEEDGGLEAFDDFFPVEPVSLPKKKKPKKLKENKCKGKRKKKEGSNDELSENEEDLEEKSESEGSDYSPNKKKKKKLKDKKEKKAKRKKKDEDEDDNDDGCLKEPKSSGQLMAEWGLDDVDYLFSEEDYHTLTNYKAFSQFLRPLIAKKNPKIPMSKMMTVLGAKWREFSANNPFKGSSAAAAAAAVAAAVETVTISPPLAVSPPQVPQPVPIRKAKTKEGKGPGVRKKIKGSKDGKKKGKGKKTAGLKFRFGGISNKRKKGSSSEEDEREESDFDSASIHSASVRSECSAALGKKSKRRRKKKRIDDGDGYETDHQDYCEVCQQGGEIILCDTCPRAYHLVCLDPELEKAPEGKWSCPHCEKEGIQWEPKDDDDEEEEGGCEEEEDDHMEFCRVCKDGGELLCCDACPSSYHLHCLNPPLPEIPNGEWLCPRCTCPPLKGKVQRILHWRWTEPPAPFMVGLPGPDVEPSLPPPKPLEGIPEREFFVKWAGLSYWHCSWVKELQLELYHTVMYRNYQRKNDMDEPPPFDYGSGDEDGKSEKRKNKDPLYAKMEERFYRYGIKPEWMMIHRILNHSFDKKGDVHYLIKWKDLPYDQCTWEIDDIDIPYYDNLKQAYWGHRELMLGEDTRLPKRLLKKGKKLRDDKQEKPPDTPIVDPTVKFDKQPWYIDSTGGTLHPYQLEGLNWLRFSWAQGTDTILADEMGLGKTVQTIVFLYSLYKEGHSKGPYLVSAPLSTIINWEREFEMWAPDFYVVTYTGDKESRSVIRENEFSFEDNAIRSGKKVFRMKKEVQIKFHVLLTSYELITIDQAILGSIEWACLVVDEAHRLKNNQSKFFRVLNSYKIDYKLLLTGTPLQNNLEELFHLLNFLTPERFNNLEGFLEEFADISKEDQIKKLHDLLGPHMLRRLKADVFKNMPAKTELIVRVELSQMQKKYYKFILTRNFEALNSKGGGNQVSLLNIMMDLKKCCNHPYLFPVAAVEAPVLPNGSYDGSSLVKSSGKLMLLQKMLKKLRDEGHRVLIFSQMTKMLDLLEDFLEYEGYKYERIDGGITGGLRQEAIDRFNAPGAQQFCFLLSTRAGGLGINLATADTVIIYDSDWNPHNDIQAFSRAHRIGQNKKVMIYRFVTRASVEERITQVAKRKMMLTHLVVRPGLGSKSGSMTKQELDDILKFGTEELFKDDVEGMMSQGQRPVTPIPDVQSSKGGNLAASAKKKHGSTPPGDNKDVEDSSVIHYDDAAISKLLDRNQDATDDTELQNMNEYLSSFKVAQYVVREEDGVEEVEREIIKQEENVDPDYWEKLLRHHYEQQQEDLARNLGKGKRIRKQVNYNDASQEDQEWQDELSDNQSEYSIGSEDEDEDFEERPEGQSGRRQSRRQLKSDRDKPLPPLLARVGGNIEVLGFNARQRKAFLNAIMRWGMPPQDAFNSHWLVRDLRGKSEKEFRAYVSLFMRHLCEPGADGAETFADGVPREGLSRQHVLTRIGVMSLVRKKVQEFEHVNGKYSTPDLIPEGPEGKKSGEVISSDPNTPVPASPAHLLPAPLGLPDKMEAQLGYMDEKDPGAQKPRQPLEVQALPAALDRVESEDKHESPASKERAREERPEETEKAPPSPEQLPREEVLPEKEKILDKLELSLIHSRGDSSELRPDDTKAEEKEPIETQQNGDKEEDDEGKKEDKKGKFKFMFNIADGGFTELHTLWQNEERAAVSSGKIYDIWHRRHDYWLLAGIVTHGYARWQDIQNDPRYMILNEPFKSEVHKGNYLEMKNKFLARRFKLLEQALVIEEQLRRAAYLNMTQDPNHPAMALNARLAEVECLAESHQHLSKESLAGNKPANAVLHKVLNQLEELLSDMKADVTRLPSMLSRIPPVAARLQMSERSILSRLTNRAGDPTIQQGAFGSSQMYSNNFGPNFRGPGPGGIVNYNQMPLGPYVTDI
inactive: [1] -0.039 | [2] 0.003 | [3] -0.002 | [4] 0.085 | [5] 0.032

CCNA2 (UniProt P20248)
inactive: [1] 0.013 | [2] -0.006 | [3] -0.003 | [4] -0.021 | [5] -0.068

CAPNS1 (UniProt K7ES78)
inactive: [3] -0.094 | [4] -0.216

ATG4D (UniProt Q86TL0)
inactive: [1] -0.011 | [2] 0.057 | [4] 0.041

BCORL1 isoform 3 (UniProt Q5H9F3)
inactive: IRAK-1-4 Inhibitor I -0.141 | [3] 0.029 | [4] 0 | [5] -0.382

C8orf88 (UniProt P0DMB2)
inactive: [1] 0.033 | [2] 0.051 | [4] 0.051 | [5] -0.002

CANX (UniProt D6RHJ3)
inactive: [3] 0.072

BBS7 (UniProt Q8IWZ6)
inactive: [3] 0.035 | [4] -0.358 | [5] 0.181

C1orf131 isoform 5 (UniProt Q8NDD1)
inactive: [3] 0.096 | [4] -0.009 | [5] -0.108

CASC1 (UniProt Q6TDU7)
inactive: [1] -0.256 | [2] 0.037 | [5] 0.046

CHD9 (UniProt Q3L8U1)
inactive: [3] -0.074 | [4] 0.236 | [5] 0.232

C15orf39 (UniProt Q6ZRI6)
inactive: [1] -0.095 | [2] 0.049 | [4] 0.032 | [5] 0.161

CHD4, A0A2R8Y521
inactive: [4] -0.136

BAHCC1 (UniProt Q9P281)
inactive: [3] 0.011 | [4] -0.187
active: [5] -0.696

BTRC (UniProt Q9Y297)
inactive: [1] 0.024 | [2] -0.042 | [3] -0.003 | [5] -0.048

ATE1 (UniProt O95260)
inactive: [1] 0 | [2] 0.07 | [5] -0.125

CAD (UniProt H7BZB3)
inactive: [3] -0.011 | [5] -0.003

BUD13 (UniProt Q9BRD0)
inactive: [1] -0.037 | [2] 0.068 | [4] -0.162 | [5] 0.029

BMT2 (UniProt Q1RMZ1)
inactive: [5] 0.123

ATF7IP2 (UniProt Q5U623)
Sequence of UniProt Q5U623 (Q5U623 whole entry, looked up): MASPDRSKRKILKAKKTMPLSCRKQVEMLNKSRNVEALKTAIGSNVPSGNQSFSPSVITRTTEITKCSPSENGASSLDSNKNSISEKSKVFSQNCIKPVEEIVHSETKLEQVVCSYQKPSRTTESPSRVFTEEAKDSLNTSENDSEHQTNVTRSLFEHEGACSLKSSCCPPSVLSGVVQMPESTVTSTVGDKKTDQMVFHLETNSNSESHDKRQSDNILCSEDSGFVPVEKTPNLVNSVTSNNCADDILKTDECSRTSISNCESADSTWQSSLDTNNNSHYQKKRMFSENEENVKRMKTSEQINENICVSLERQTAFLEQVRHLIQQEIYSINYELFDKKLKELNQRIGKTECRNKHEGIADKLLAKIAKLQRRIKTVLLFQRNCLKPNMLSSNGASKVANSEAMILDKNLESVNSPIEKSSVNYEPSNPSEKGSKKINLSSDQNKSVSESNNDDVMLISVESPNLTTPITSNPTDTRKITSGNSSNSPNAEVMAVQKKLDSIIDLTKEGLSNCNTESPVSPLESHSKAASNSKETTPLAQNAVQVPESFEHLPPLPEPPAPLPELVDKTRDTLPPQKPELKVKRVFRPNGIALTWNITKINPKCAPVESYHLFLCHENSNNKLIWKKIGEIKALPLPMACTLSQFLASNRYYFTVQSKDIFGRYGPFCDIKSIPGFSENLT
inactive: [1] 0.162 | [2] 0.01 | [3] 0.101 | [5] 0.017

CEBPZOS (UniProt A8MTT3)
inactive: [3] -0.03 | [4] -0.006 | [5] 0.018

CDKL5 (UniProt O76039)
inactive: [3] 0.043 | [4] -0.139 | [5] -0.132

ATXN2 (UniProt F8WB06)
inactive: [4] -0.014

BICRA (UniProt Q9NZM4)
inactive: [1] -0.077 | [2] 0.208 | [4] -0.122 | [5] -0.142

CARHSP1 (UniProt H3BNU9)
inactive: [1] -0.034 | [2] -0.224 | [5] 0.094

CDK11A (UniProt Q9UQ88)
inactive: [1] -0.046 | [2] 0.025 | [4] 0.091 | [5] 0

CEP57L1 (UniProt Q8IYX8)
inactive: [1] -0.078 | [2] 0.115 | [4] 0.143 | [5] 0.099

ATPSCKMT (UniProt Q6P4H8)
inactive: [1] 0.111 | [2] -0.006 | [4] 0.023
